Screens from PubChem.
CHX counter: counter-screen for Shiga toxin inhibitors: cycloheximide protein synthesis inhibition | cell reporter, cycloheximide protein synthesis inhibition counterscreen | max response, % | 12% of 300,000 active | AID 2314; in the data active means max response mostly above about 13%, no sharp cut-off; inactive means mostly below about 14%; further: read at 38.3 µM for the half of the compounds with a filed dose; 0% is about no effect
LASV entry inh: blocks Lassa virus binding to or entry into cells; Lassa virus pseudotype entry inhibition, cell reporter; 1.2% of 300,000 active; Potency, µM (doses to about 37.9 µM), without a hit: top-dose activity change, negative = inhibition, hits mostly inhibitors; AID 540256; calls by dose curve; tested in HEK293 cells; further: potency means the concentration at half of the fitted maximal effect; on the % scale 0 is the no-effect control and ±100 the full control effect; nearly all actives have a fitted effect of over 50% in size
Marburg entry inh: Marburg virus entry inhibition; AID 540276; Potency, µM (top dose mostly 37.8 µM), for inactives: top-dose activity change, negative = inhibition, hits mostly inhibitors; Marburg virus pseudotyped entry inhibition, cell reporter; 1.8% of 300,000 active; calls by dose curve; tested in HEK293 cells; further: potency means the concentration at half of the fitted maximal effect; on the % scale 0 is the no-effect control and ±100 the full control effect
Pf growth 48h: P. falciparum growth inhibition at 48 hours (one generation). 5.9% of 310,000 active. AID 504832. Potency, µM (doses to about 28.7 µM), inactives show at the highest dose activity change, negative = inhibition, most hits filed as inhibitors. P. falciparum luciferase growth in erythrocytes, 48 h; further: potency means the concentration at half of the fitted maximal effect; on the % scale 0 is the no-effect control and ±100 the full control effect
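Parasite viability was followed by luminescence of a genomically integrated firefly luciferase. Cultures held 0.1% parasitemia at 2% hematocrit (final), incubated under 5% CO2 at 37 C.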
Shiga toxin inh: blocks Shiga toxin action in Vero cells. inhibition, % at 38.7 µM. AID 2315. Vero cells, Shiga toxin protein synthesis inhibition reporter. 9.2% of 290,000 active; in the data active means inhibition mostly above about 28%, no sharp cut-off; inactive means mostly below about 43%; further: 0% is about no effect
Pf growth 96h: P. falciparum growth inhibition at 96 hours; P. falciparum luciferase reporter growth, 96 h; Potency, µM (top dose mostly 28.7 µM), for the others: at the top dose activity change, negative = inhibition, usual class: inhibitors; 6.9% of 320,000 active; further: potency means the concentration at half of the fitted maximal effect; on the % scale 0 is the no-effect control and ±100 the full control effect
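Luminescence readout: decreased luciferase signal marks inhibited growth of reporter-expressing P. falciparum in infected red cells (2% hematocrit, 0.05% parasitemia final), exposed to compound two generations (96 h, 37 C, 5% CO2).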
* = called active by the depositor; ? = inconclusive; / = no result given; + = active, no number; [ ] = remark or other dose. In the library only some 19% were active in any assay of this set; here they are far more common. Unless noted, the call rests on the fitted dose curve; in most records, active means well fitted inhibition curve with a large enough effect; inconclusive means small, poorly fitted or top-dose-only effect, or another doubt; inactive means no such curve, though single readings can be large or run the other way.

SMILES	CHX counter	LASV entry inh	Marburg entry inh	Pf growth 48h	Shiga toxin inh	Pf growth 96h
CCCOc1ccc(N2CC(C(=O)Nc3ccccc3C(=O)NCc3ccco3)CC2=O)cc1 (stereo not given)	0	0%	-28%	9.3µM*	-11	16%
CC(C)(C)c1nnc(NS(=O)(=O)c2ccc(F)cc2)s1	/	-2%[46.1 µM]	3%[46.1 µM]	/	/	/
COc1cc(CN2CCN(c3cc(C)ccc3C)CC2)ccc1O	-3	/	-1%	10µM*	-7	/
CC1(C)SC(=Nc2ccccc2)N(S(=O)(=O)c2ccccc2)C1=O	-4	-13%	?	9%	7	11%
O=c1c2cn[nH]c2[nH]c(=S)n1-c1cccc2ccccc12	-4	4%	?	2%	3	4%
CCC(C)(C)NC(=O)Cc1ccc(Cl)cc1	25*	?	-7%[46.1 µM]	39%	28	19%
Cc1cccc(N(Cc2cc3ccccc3[nH]c2=O)S(=O)(=O)c2ccccc2)c1	-2	0%	20%	15µM*	8	10µM*
COc1ccc2c(c[n+](C)c3c4cc5c(cc4ccc23)OCO5)c1OC	/	4.1µM*	7.3µM*	/	/	/
CCCNC(=O)c1ccc(N2CCC3(CC2)CC(c2ccccc2)=NO3)c(NC(=O)c2cccc(C)c2)c1	-1	/	/	8.3µM*	9	1.9µM*
COc1cccc(-n2c(COc3ccc(C)cc3)nnc2SCC(=O)O)c1	-3	6%	0%	10%	27	42%
CCCCCCCC(=O)Nc1cc(C(=O)NCc2ccc(C)cc2)ccc1N1CCC2(CC1)CC(c1cccc(Br)c1)=NO2	/	/	/	-3%	/	46%
COc1ccc(CN2CCC(Cc3ccccc3)CC2)cc1OC	-5	/	/	?	-16	373%
FC(F)(F)c1ccccc1/C=N/Nc1ccccn1	25*	/	/	-23%	59*	29%
CC(C)(CC(=O)O)CC(=O)NNc1ncccc1C#N	-1	5%[46.1 µM]	26%[46.1 µM]	4.1µM*	-5	-12%
Cc1cccc(C(=O)OCc2cncs2)c1	33*	11%[46.1 µM]	?	29%	53	-1%
COc1cccc(OC)c1C(=O)OCC(=O)N1CC(C)CC(C)C1 (stereo not given)	/	8%	?	-11%	/	-26%
O=C(/C=C/c1ccccc1)Nc1ccc(CN2CCOCC2)cc1	47*	/	/	85%	35*	37%
O=c1c2ccccc2cnn1-c1ccc(Br)cc1	57*	?	?	101%	65*	184%
O=C(Nc1ccc(Cl)cc1)Nc1ccccc1Sc1ncc([N+](=O)[O-])s1	34*	/	/	2.6µM*	63*	40%
C/C(=N\NC(=O)c1ccn(C)n1)c1cccc(NC(=O)c2ccc(C)s2)c1	32*	-13%	?	95%	77*	57%
CCOC(=O)c1c(-c2cccs2)csc1NC(=O)C(C)(C)C	6	-17%	-3%	13µM*	-14	/
O=C(CCS(=O)(=O)c1nc(-c2cccs2)cc(C(F)(F)F)n1)Nc1ccc(F)c(Cl)c1	/	?	27%[46.1 µM]	/	/	/
CCOC(=O)N/N=C/c1cc(OC)c(O)c(OC)c1	-5	2%	?	15%	6	-1%
CCSc1ccccc1C(=O)NCCc1ccccc1	0	/	/	-8%	62	-3%
CSc1ccc(/C=N/N2CCN(c3ccccc3)CC2)cc1	-1	?	3%	21%	17	34%[5.75 µM]
SMILES	CHX counter	LASV entry inh	Marburg entry inh	Pf growth 48h	Shiga toxin inh	Pf growth 96h
CC(=O)Nc1ccc(-c2ccc(NC(C)=O)cc2)cc1	33*	17%	?	2%	60*	6%
Cc1sc(NC(=O)c2ccco2)c(C(c2cccnc2)N2CCN(C)CC2)c1C (stereo not given)	-1	?	?	?	-10	?
CC(C)Cc1nc(NCCN2CCOCC2)c(C#N)c2c1COC(C)(C)C2	-3	-23%	-29%	12µM*	3	/
O=C(Oc1c(-c2ccccc2)c(=O)n2c3c(cccc13)CC2)c1ccccc1	-2	-27%[46.1 µM]	?	-16%	-6	?
CC(C)(C)NC(=O)C(=O)NNC(=O)c1cccc(F)c1	38*	28%	?	166%	44	70%
O=C(CSc1nc2c(cnn2-c2ccc(F)cc2)c(=O)[nH]1)N1CCCCC1	-3	/	/	-3%	0	-1%
O=C(c1ccc(CN2CCc3ccccc3C2)cc1)N1CCc2ccccc2C1	-2	-7%	?	27%	-23	2%
O=C(CCc1nnc2n(Cc3ccc(F)cc3)c(=O)c3ccccc3n12)NCCN1CCOCC1	-1	/	/	?	5	?
Cc1cccc(C)c1OC[C@H](O)CNS(=O)(=O)c1ccccc1C(=O)N1CCOCC1	/	/	12%[46.1 µM]	/	/	/
CCOc1ccc(S(=O)(=O)NCc2ccc(F)cc2)c2cccnc12	11	2%	-11%[46.1 µM]	0%	5	6.6µM*
Cc1ccc(S(=O)(=O)NNC(=O)Nc2ccc(Cl)c(Cl)c2)cc1	-1	/	/	5%	-4	9%
Cc1cc(C)cc(NS(=O)(=O)c2ccc(NC(=S)Nc3ccccc3)cc2)c1	14*	1%	1%	-8%	-2	0%
Cc1nn(Cc2c(Cl)cccc2Cl)c(Cl)c1/C=N/NC(=O)c1cccnc1	16*	11%	-16%	?	41*	?
O=C(CN(c1ccccc1)S(=O)(=O)c1ccccc1)Nc1ccc(F)cc1	-1	/	/	-27%	-6	-6%
Cc1cccc(C(=O)NCCNC(=O)c2ccccn2)c1	0	-1%[46.1 µM]	-1%[46.1 µM]	1%	-5	-16%
COc1ccc(C(=O)CN2Cc3ccccc3C2=N)cc1	30*	/	/	73%	88*	280%
COc1ccc(N2CC(C(=O)Nc3ccccc3C(=O)NCc3ccco3)CC2=O)cc1 (stereo not given)	-1	-2%	-14%	?	-6	-16%
CC(C)(C)C(=O)Nc1ccc2oc(-c3cc(F)c(F)cc3Cl)nc2c1	42*	?	?	-10%	59	/
CCOC(=O)C1CCCN(C(=O)Cn2ncc3c(C)n(Cc4ccccc4F)c(C)c3c2=O)C1 (stereo not given)	/	-2%[46.1 µM]	-1%[46.1 µM]	/	/	/
CCOc1c(Cl)cc(C(=O)Nc2ccccc2-c2ccccc2)cc1Cl	-4	-6%	?	-11%	-1	-17%
CCOC(=O)c1ccc(NCc2nc3ccccc3n2C)cc1	32*	-16%	?	29%	43	18%
O=C(Cn1cccc1C(=O)c1ccccc1)NCc1cccc(Cl)c1	32*	?	14%	44%	53*	13µM*
CN(C)CC/C=C1\c2cc(F)ccc2CSc2ccccc21	-2	16µM*	?	13µM*	-5	?
COc1ccc(/C=N/n2cnnc2SCCO)cc1OC	11	-5%	4%	26%	21	9%
CN(C)c1ccc(C(=C2C=CC(=[N+](C)C)C=C2)c2c(O)c(S(=O)(=O)[O-])cc3cc(S(=O)(=O)O)ccc23)cc1	/	/	/	?	/	6µM*
CCOC(=O)C1C(=O)CC(C)(O)C(C(=O)OCC)C1c1cccc(OC(F)(F)C(F)F)c1 (stereo not given)	-2	5%	?	10µM*	13	?
CC(=O)c1ccc(NC(=O)COC(=O)c2ccccc2Nc2ccccc2)cc1	10	8%	-6%	9%	11	?
COC(=O)[C@@H]1CC[C@H](C)[C@@H](c2ccc(C)cc2)N1C(=O)c1ccc(/C=N/OC[C@@H](O)COCc2ccco2)cc1	-1	?	?	6.6µM*	7	6.6µM*
